DAX1 inh-1 – blocks DAX1 repression of SF-1 activated StAR promoter; hit rate 1.1% among 370,000; HEK293T StAR-luciferase reporter, SF-1/DAX-1 repression relief; inhibition, % at 6.8 µM;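 active = inhibition above the mean over all tested compounds plus 3 SD, cut at about 3.6% in these data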;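 also: 0% = DAX-1 cells with DMSO and 100% = cells lacking DAX-1 with DMSO; higher inhibition means more luminescence from relief of DAX-1 repression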
hgDAF-12 ag – activates the H. glycines DAF-12 receptor ligand-binding domain. AID 687014. HEK293 GAL4-hgDAF12 UAS-luciferase reporter, agonist luminescence; normalized to butyrate control. activation, % at 6.8 µM. hit rate 1.8% among 370,000;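 active = activation above a cutoff set at the mean of all screened compounds plus 3 SD, cut at about 10% in these data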;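 also: 0% = DMSO wells and 100% = sodium butyrate wells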
ssDAF-12 act – activators of S. stercoralis DAF-12 nuclear receptor; HEK293 ssDAF-12/GRIP1 lit1-tk-luc reporter, luminescence; % of 3 µM dafachronic acid response; activation, % at 6.8 µM; hit rate 1% among 370,000;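 active = activation above the mean over all tested compounds plus 3 SD, cut at about 0.9% in these data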;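 also: 0% = DMSO-only wells and 100% = 3 µM delta7-dafachronic acid wells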
hcDAF-12 act – activators of H. contortus DAF-12 nuclear receptor | HEK293 hcDAF-12 lit1-tk-luc reporter, luminescence; 0% DMSO, 100% Δ7-dafachronic acid | activation, % at 6.8 µM | hit rate 1.4% among 370,000 | AID 652067;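 active = activation above the mean of all tested compounds plus 3 SD, cut at about 5.5% in these data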;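 also: 100% = response to 3 µM Δ7-dafachronic acid high control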
DAX1 inh-2 – inhibitors of human orphan nuclear receptor DAX1 (NR0B1) | hit rate 0.99% among 340,000 | P51843 | HEK293 Gal4-DAX1 luciferase reporter, luminescence | inhibition, % at 6.75 µM | AID 504766;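 active = inhibition above the mean over all tested compounds plus 3 SD, cut at about 4.2% in these data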;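 also: 0% = DAX1-transfected cells with DMSO and 100% = empty-vector control cells with DMSO; inhibition shows as a rise in luminescence from relieved DAX1 repression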
Target sequence (P51843 207-470 limits assumed): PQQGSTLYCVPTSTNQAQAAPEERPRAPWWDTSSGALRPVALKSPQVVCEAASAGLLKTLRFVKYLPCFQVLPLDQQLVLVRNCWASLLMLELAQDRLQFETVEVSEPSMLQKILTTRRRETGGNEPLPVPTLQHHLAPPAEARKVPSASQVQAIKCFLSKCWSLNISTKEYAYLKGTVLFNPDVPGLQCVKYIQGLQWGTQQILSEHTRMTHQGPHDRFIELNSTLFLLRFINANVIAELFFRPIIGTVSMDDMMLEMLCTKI
Active calls of the source: *; . = no result given. An excerpt weighted towards active compounds, which were near 4.1% of everything screened.

SMILES	DAX1 inh-1	hgDAF-12 ag	ssDAF-12 act	hcDAF-12 act	DAX1 inh-2
Cc1cc(NC(=O)CN2CCN(c3ccccc3O)CC2)no1	0	0	1.1*	0	0
COc1ccc(C(=O)c2[nH]c(N)c(C(=O)NCCc3c[nH]c4ccccc34)c2-c2ccc(C(F)(F)F)cc2)cc1	0	5	1.9*	5	.
CCc1cc(=O)oc2cc(OCC(=O)N3CCC(C(=O)O)CC3)ccc12	-1	7	-1	0	4.6*
CC(=O)O[C@H]1C=C[C@@H](C#Cc2ccc(C(C)(C)C)cc2)O[C@@H]1COC(=O)Nc1ccccc1	-1	0	0	0	.
Cc1ccc(N/C(=C\C(=O)c2ccccc2)C(=O)O)cc1	4.3*	10*	1.1*	3	1
CC(C)Sc1nnc(NC(=O)c2ccco2)s1	2	8	1.8*	0	1
CCOc1ccc(CCNC(=O)c2cc3sccc3n2Cc2ccccc2)cc1OCC	.	-5	-1	-4	.
CCCc1cc(=O)[nH]c(N/N=C/C=C\c2ccccc2)n1	0	1	-2	-1	4.9*
Cc1ccc(-c2cc(C(=O)NCc3ccccn3)c3ccccc3n2)cc1C	0	5	-1	1	-2
COc1ccc(Nc2nccc3c2nnn3C)cc1	4.2*	7	0	4	3
Cc1cccc(C)c1OCc1cc(C(=O)N2CCC[C@H]2C(N)=O)no1	0	-2	0	-1	0
CCCCOCCCNC(=O)C[C@@H]1C[C@]2(C(=O)OCC)CCC3=C2N(CCC3)C1=O	0	-1	-1	0	.
COc1ccc(-c2noc(CN(C)C3CCOCC3)n2)cc1	0	-2	-1	0	1
Nc1nc2ccccc2n1S(=O)(=O)c1ccc(Cl)cc1	4.2*	-1	-1	0	.
O=C(Nc1ccc2c(c1)OCCO2)c1ccco1	3	4	0	1	2
O=C(N/N=C/c1ccc(O)cc1)c1cccc(C(F)(F)F)c1	0	1	-1	2	-1
C[C@H](c1ccccc1)N1C[C@@H](COCc2ccccc2)Oc2cccc(Oc3ccc(F)cc3)c2S1(=O)=O	-2	-3	-1	-1	.
O=c1c(O)c(-c2ccccc2)oc2ccccc12	1	7	-1	-3	4.9*
Cc1ccc(NC(=O)CNC(=O)COc2ccccc2)nc1	2	0	-1	0	0
CCc1ccc2nc3n[nH]c(N)c3cc2c1	3	11*	-1	4	1
COc1ccccc1C(=O)Nc1cc(-c2ccc(C)cc2)no1	0	12*	1.0*	4	0
O=C1c2ccccc2C(=O)c2c(O)c(O)cc(O)c21	0	5	0	2	-1
O=C(Nc1nc(-c2ccccc2)c(C(=O)c2ccccc2)s1)c1ccc(S(=O)(=O)N2CCCCC2)cc1	0	2	0	6.5*	-1
CC1=NN(C(=O)c2ccco2)C(O)(c2ccccc2)C1 (configuration not stated)	1	11*	1.0*	3	6.3*
CCNc1nc(-c2cc(C)n(Cc3ccco3)c2C)cs1	0	0	0	3	5.0*
SMILES	DAX1 inh-1	hgDAF-12 ag	ssDAF-12 act	hcDAF-12 act	DAX1 inh-2
NC(=O)c1ccccc1NC(=O)/C=C/C(=O)O	0	9	-1	0	2
O=C1c2ccccc2NC(c2ccco2)N1O (configuration not stated)	0	0	-1	0	4.4*
O=C(c1ccco1)n1c(=S)nc2ccccn21	1	12*	0	3	2
COc1ccc2c(c1)oc(=O)c1cc(OC)ccc12	3	13*	0	0	4.6*
c1ccc2c(c1)Cn1nnnc1-2	.	.	.	.	1
O=C(NCCCCNC(=O)c1ccccc1Cl)c1ccccc1Cl	0	-2	-2	0	1
COCCNC(=O)/C(C#N)=C/c1ccc(OCc2ccc(F)cc2)cc1	-1	13*	-2	2	0
COc1ccc(-n2c(=S)[nH]c(=O)c3cccnc32)cc1	0	0	-1	0	7.2*
Cc1nc(Nc2ccc(F)cc2)nc(Nc2ccc(F)cc2)c1[N+](=O)[O-]	1	1	-1	-1	4.7*
C#CCN(C)S(=O)(=O)c1ccc(N2CCCC2)cc1Br	-1	1	-2	-2	.
NC1=NN=C(c2ccc3c(c2)OCCO3)CS1	4.5*	13*	-1	3	-1
CC(C)(C)c1csc(NC(=O)c2ccccc2O)n1	1	5	-1	1	-2
C[C@H]1[C@@H](OC(=O)Oc2ccc([N+](=O)[O-])cc2)CC[C@@]23CCCN2C(=O)CCC[C@@H]13	.	-1	-1	-2	.
O=C(NCCNCc1cccc(Cl)c1)c1ccco1	2	1	1.1*	0	0
COc1ccc(/C=C2/C(=O)N(c3nc4ccccc4s3)N=C2CSc2ccc(Cl)cc2)cc1	1	4	1	5.6*	0
Cc1nn2cc(-c3ncc(C(F)(F)F)cc3Cl)cnc2c1Br	2	13*	0	3	.
CC(=O)Nc1ccc(NC(=O)CSc2cn(CC(=O)N3CCOCC3)c3ccccc23)cc1	1	2	-1	-2	1
O=C(CCN1C(=O)c2ccccc2C1=O)Nc1ccc(-c2nc3ccccc3s2)cc1	2	3	-1	2	1
COc1cc(-c2cc(NC=O)c3ncc(-c4ccccc4)n3c2)cc(OC)c1OC	-1	-2	-1	-2	.
COC(=O)[C@]12C[C@H](CC(=O)NCCCN3CCCC3=O)C(=O)N(Cc3ccccc3)C1=C[C@H](C(C)(C)C)O[C@@H]2C	-1	1	-1	-1	.
CCCCCCCCN1C(=O)[C@@H](CC(=O)N2CCCCC2)C[C@@]2(C(=O)OC)C1=C[C@H](C1CCCC1)O[C@@H]2C	0	-1	0	0	.
C/C(=N\NC(=O)c1ccc(CN2CCOCC2)cc1)c1ccc(NC(=O)c2ccccc2)cc1	3	11*	-1	5	0
Cc1cc(/C=N/NC(=O)c2cccs2)c(C)n1-c1ccccc1	-1	-9	-2	-2	-1
CC(=O)c1ccc(OCc2cc(C(=O)NC3CCCCC3)no2)cc1	3.6*	7	0	1	1
Cc1ccc(C)c(S(=O)(=O)NCC(=O)N2CCCC2)c1	1	2	-1	2	-1
COc1ccc(-c2csc(NC(=O)COC(=O)c3ccco3)n2)cc1	2	11*	-1	3	-1

Screens (PubChem BioAssay)
